# Screening data deposited in PubChem by several laboratories.
# The list is not random: actives were taken first. Their share in the collection is about 1.3%.
# Calb biofilm kill: kills Candida albicans biofilms | inhibition, % at 6 µM | C. albicans biofilm + clotrimazole, Alamar Blue | 85,000 tested, 0.14% active;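 active = inhibition above 20%; inactive = inhibition below 20%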;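 note: preformed 24 hr biofilms exposed to compound for 48 hr; 0% = biofilm without compound and 100% = blank killed by clotrimazole plus chlorhexidine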
# GALR2 blocker: GALR2 (human) receptor antagonism | O43603 | GALR2-expressing cells, antagonist mode | inhibition, % at 4 µM | 140,000 tested, 0.39% active; in the data active = inhibition above about 27%;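 note: cells stimulated with galanin 1-16 at roughly its EC80; 0% = agonist challenge control and 100% = basal control without agonist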
# S1P2 ag: agonists of human S1P2 receptor; S1P2-expressing cell line, agonist reporter read-out; AID 729; 97,000 tested, 0.46% active; activation, % at 4.5 µM; in the data active = activation above about 16%;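 note: 0% = vehicle low control and 100% = maximal reference agonist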
# Target sequence (O95136 whole entry, looked up): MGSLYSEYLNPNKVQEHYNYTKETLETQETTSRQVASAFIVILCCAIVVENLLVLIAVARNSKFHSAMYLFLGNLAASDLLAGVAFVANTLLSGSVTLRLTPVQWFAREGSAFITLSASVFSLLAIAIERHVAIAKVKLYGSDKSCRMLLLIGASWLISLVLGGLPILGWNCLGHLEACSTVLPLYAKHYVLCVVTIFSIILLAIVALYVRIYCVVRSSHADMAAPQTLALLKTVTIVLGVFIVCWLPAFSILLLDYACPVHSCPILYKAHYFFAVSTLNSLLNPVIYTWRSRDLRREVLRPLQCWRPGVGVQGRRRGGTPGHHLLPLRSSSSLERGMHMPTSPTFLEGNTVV
# GALR2 agonist: activates the human galanin receptor 2; O43603; GALR2-expressing cells, agonist activation read-out; activation, % (no concentration beside the values); 140,000 tested, 0.48% active; in the data active = activation above about 5%, passing the limit was not always enough;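 note: 0% = vehicle buffer wells and 100% = reference agonist at full effect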
# S1P2 antag: S1P2 (human) receptor antagonism. cell-based S1P2 antagonist assay, inhibition at 5 uM. O95136. AID 736. inhibition, % at 5 µM. 97,000 tested, 0.21% active; in the data active = inhibition above about 45%;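 note: CRE beta-lactamase reporter cells expressing human S1P2 stimulated with S1P; 0% = agonist at EC80 alone and 100% = agonist plus reference antagonist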
# Phagocyt inh: macrophage phagocytosis inhibition; J774A.1 macrophage IgG-bead phagocytosis, imaging; 110,000 tested, 0.07% active; inhibition, % at 5 µM; AID 1029;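 active = inhibition above the mean of the plate negative controls plus 5 SD, cut at about 13% in these data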;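 note: phagocytic index as fraction of beads internalized from green versus red external bead signal; plate controls were DMSO negative control for no effect and cytochalasin-D positive control for full effect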
# GALR2 agon conf: GALR2 (human) agonism confirmed. activation, % at 5.6 µM. AID 864. shares compounds with GALR2 agonist. 460 tested, 10% active. GALR2-expressing cells, agonist activation; in the data active = activation above about 8.4%;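 note: 0% = buffer-only vehicle wells and 100% = full reference agonist response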
# BLA act counter: counter-screen for GALR2 agonists: beta-lactamase reporter activators; shares compounds with GALR2 agonist; CHO NFAT-bla reporter, beta-lactamase FRET activation; activation, % at 5.6 µM; 460 tested, 10% active;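 active = activation above the screen-wide mean activation plus 3 SD, cut at about 8% in these data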;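 note: 0% = DMSO with PBS wells and 100% = thapsigargin positive control wells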
# An asterisk follows results filed as active; / = no result given.
SMILES,Calb biofilm kill,GALR2 blocker,S1P2 ag,GALR2 agonist,S1P2 antag,Phagocyt inh,GALR2 agon conf,BLA act counter
O=C(OC1CCN(c2ccc([N+](=O)[O-])cc2)CC1)c1ccccc1,/,9,-5,-1,-7,-2,/,/
Cc1ccc(S(=O)(=O)N2CCN(C(=O)COc3ccc(NC(=O)c4ccco4)cc3)CC2)cc1,8,4,-4,13*,3,1,-1,-2
Cc1cc(C(=O)CSc2nnnn2C)c(C)n1-c1ccc2c(c1)OCCO2,6,-8,-4,0,9,0,/,/
CCOC(=O)c1cnn(-c2nc3c(C)cccc3s2)c1C(F)(F)F,/,5,0,-2,-14,0,/,/
c1ccc(N2CCN(c3nnc(Cc4cccnc4)c4ccccc34)CC2)nc1,2,-2,-2,-3,1,/,/,/
COc1ccccc1[C@@H]1C(c2cccc(Cl)c2)=NN(c2ccccc2)[C@H]1C(=O)N1CCOC1=O,/,8,/,30*,/,/,13*,22*
O=C(Nc1ccc2nc3n(c(=O)c2c1)CCCC3)c1cc([N+](=O)[O-])ccc1F,/,1,/,2,/,18,/,/
Cc1ccc2nc3c(cc(C(=O)NCC4CCCO4)n3C)c(=O)n2c1 (stereo not drawn),/,-8,-1,0,7,/,/,/
Cc1ccc(-n2c(COc3c(C)cccc3C)nnc2SCC(=O)Nc2nccs2)cc1,4,-12,-4,65*,-1,-1,1,1
Nc1c(-c2cccc(Cl)c2)cnn1-c1cccc(C(F)(F)F)c1,/,-4,3,0,-4,-2,/,/
CN(C)c1ccc(/C=C2/SC(=O)N(CCN=C3NS(=O)(=O)c4ccccc43)C2=O)cc1,/,8,/,13*,/,-14,5,-2
Cc1ccc(NC(=O)CN2CCCN(S(=O)(=O)c3ccc(Br)s3)CC2)cc1,-1,-3,-3,8,-12,-1,0,-1
Cc1cccc(C2=NN(c3ccc(Br)cc3)[C@@H](C(=O)N3CCOC3=O)[C@@H]2c2ccc(F)cc2)c1,/,7,/,9.8*,/,/,5,8
COc1ccc(-c2cc(-c3ccccc3)c(C#N)c(S(C)=O)n2)cc1 (stereo not drawn),-2,9,10,27*,7,-1,7,17*
CCCNS(=O)(=O)c1cccc2cccnc12,12,/,/,/,/,0,/,/
Nc1c(C(=O)NCc2ccccc2)c2nc3ccccc3nc2n1CCCN1CCOCC1,/,-16,/,16*,/,-2,11*,23*
Cc1ccc(CNC(=O)c2ccc(N3CCCC3=O)cc2)cc1,8,7,-2,-2,6,-4,/,/
Cc1cccc(S(=O)(=O)c2c(N)n(/N=C/c3ccco3)c3nc4ccccc4nc23)c1,9,0,-9,54*,15,0,0,-1
O=C(O)CC(C(=O)OCCOc1ccccc1)N1CCOCC1 (stereo not drawn),5,-5,-5,-3,-15,/,/,/
O=C(c1ccco1)N1CCN(C(=O)c2cc3c(=O)oc4ccccc4c3s2)CC1,5,1,-5,30*,-8,0,-1,-1
O=S(=O)(c1cccc2ccccc12)n1nnc2ccccc21,-6,-14,-4,94*,-14,/,-1,-2
O=C(NC1C2CC3CC(C2)CC1C3)C1CC1 (stereo not drawn),/,-5,2,-1,-17,3,/,/
O=C(NCCCn1ccnc1)c1cc(S(=O)(=O)N2CCOCC2)c(Cl)cc1Cl,8,7,/,-1,/,0,/,/
CCn1c(=O)cc(SCC(=O)Nc2cccc(SC)c2)c2ccccc21,-7,-12,-3,2,-25,0,/,/
COCCCNC(=O)c1cn(CC(C)C)c(=O)c2c1c1ccccc1n2C,10,-5,-5,20*,-5,-1,0,-3
CC1(C)Cc2c(C#N)c(N3CCCC3)nc(-c3ccco3)c2CO1,3,-9,9,11,-36,0,2,4
COC(=O)c1ccc(C(=O)OC)c(NC(=O)COC(=O)CC2CC3CCC2C3)c1 (stereo not drawn),/,14,-2,-5,-8,0,/,/
O=C(CC1NC(=O)NC1=O)Nc1ccc(Cl)cc1 (stereo not drawn),3,-6,-4,-1,3,2,/,/
